TGFb SMAD3 inh: blocks TGF-b signaling | HepG2 CAGA-GFP TGF-b/SMAD3 reporter, GFP fluorescence, 18 h; TGF-beta stimulated, 500 pg/mL final | Potency, µM (top dose mostly 46.1 µM), inactives show top-dose activity, negative = inhibition, most hits filed as inhibitors | 410,000 compounds, 1.2% hits | AID 588855; also: % is scaled to controls: 0 for no effect and ±100 for the full control effect; nearly all actives have a fitted effect of over 65% in size
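HEPG2 CAGA-GFP, 1000 cells/well; 2 h settle, 37 C; cpd via pin tool; TGF-b 500 pg/mL final; 18 h, 37 C; GFP imaging ex488/em500-530; %Activity normalised to -TGF-b and +DMSO controls; CRC fit, curve class.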
12-LOX inh: inhibitors of human 12S-lipoxygenase ALOX12; P18054; purified 12hLO, xylenol orange hydroperoxide absorbance; Potency, µM (titrated, usually from 108 µM), for inactives: top-dose activity change, negative = inhibition, hits mostly inhibitors; AID 1671190; 580,000 compounds, 1.1% hits; also: % is scaled to controls: 0 for no effect and ±100 for the full control effect
Target sequence (P18054 whole entry, looked up): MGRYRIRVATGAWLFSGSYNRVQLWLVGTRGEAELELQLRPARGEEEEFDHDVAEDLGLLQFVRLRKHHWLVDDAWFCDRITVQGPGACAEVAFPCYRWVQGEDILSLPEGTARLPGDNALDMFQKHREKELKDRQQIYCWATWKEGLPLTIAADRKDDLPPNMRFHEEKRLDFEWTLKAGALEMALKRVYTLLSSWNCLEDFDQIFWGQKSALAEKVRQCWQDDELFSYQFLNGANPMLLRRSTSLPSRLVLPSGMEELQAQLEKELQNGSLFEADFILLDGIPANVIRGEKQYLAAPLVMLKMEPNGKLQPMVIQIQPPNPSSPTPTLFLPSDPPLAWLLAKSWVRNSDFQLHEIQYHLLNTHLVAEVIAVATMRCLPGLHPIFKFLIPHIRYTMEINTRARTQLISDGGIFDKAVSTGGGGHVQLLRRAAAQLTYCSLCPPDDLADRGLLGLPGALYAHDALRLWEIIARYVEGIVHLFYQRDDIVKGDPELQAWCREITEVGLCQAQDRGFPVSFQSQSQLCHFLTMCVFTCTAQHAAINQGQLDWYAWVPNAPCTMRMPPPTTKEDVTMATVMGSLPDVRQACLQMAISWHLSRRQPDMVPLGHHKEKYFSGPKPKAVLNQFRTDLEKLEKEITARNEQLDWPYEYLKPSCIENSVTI
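Purified human 12hLO at 150 nM in 25 mM Hepes, 0.01% Triton X-100, pH 7.0, preincubated 15 min at room temperature with compound. Reaction started with 40 uM arachidonic acid, 30 min at room temperature. Hydroperoxide measured by Fe-xylenol orange, 573/405 nm absorbance ratio.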
ATXN2 expr inh: reduces ATXN2 reporter expression in HEK-293 cells | HEK-293 ATXN2-luciferase reporter, luminescence, 24 h | Potency, µM (top dose mostly 57 µM), inactives show top-dose activity change, negative = inhibition, most hits filed as inhibitors | 360,000 compounds, 0.72% hits | AID 1745845; also: % is scaled to controls: 0 for no effect and ±100 for the full control effect; nearly all actives have a fitted effect of over 55% in size
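qHTS (up to 57 uM final) was run with 24 h compound exposure of reporter cells at 37 °C. Each well was multiplexed: SteadyGlo luminescence measured ATXN2-luciferase expression after a fluorogenic Gly-Phe-AFC viability readout (25 uM final).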
HepG2 viability: HepG2 cytotoxicity, counter-screen for TGF-b inhibitors; 410,000 compounds, 0.76% hits; Potency, µM (top dose mostly 46.1 µM), without a hit: at the top dose activity change, negative = cytotoxicity, most hits filed as cytotoxic; HepG2 CAGA-GFP viability, ATP luminescence, 18 h
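CellTiter-Glo luminescence gave cytotoxicity after 18 hours at 37 degrees C. The cells were HepG2 CAGA-GFP in 1% FBS DMEM, stimulated with 500 pg/mL TGF-beta after compound addition. %Activity was normalised to no-cell wells (complete cell-killing) and DMSO (no toxicity), and curves were fitted and classified.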
S2 tox: viability counter-screen for ATXN expression inhibitors. 400,000 compounds, 0.49% hits. Potency, µM (titrated, usually from 56.7 µM), hits mostly cytotoxic. S2 cells (HEK-293 line with an ATXN2-luciferase reporter) viability, CellTiter-Fluor protease fluorescence, 24 h. AID 651635; also: nearly all actives have a fitted effect of over 40% in size
Active calls of the source: *; i = inactive; ? = inconclusive; · = not tested or not shown; ! = not confirmed by another sample; [ ] = another dose, or the depositor's remark. Sampled rows, rich in hits. Any-hit rate of the full collection: about 2.7%. Calls follow the shape of the dose curve; as a rule, active = well fitted curve in the direction sought with a large enough effect; inconclusive = small, poorly fitted or top-dose-only effect, or another doubt; inactive = no such curve, though single readings can be large; an effect the other way counts as inactive or inconclusive. Potency is read from the fitted curve at half-maximal effect.

SMILES	TGFb SMAD3 inh	12-LOX inh	ATXN2 expr inh	HepG2 viability	S2 tox
Cc1ccc(-n2c(C)cc(C3N=C(N)Nc4nc5ccccc5n43)c2C)c(C)c1 (stereo not given)	?	?	?	-110.3%	?
S=C(NCCc1ccc(Cl)cc1)Nc1ccc(Cl)cc1Cl	?	31.6µM*	?	-114.6%	?
CCc1cccc(NS(=O)(=O)c2ccc3c(c2)CC(C)N3C(=O)C2CC2)c1 (stereo not given)	7.08µM*	?	-38.6%	-29.3%	?
Clc1cccc(-c2nc3ccc(Cl)cn3c2Cc2ccccc2)c1	?	24.2%	-1.3%	-35.8%	?
CC(C)CCN1C(=O)c2ccc(-c3nc4ccccc4o3)cc2C1=O	·	-44.9%	·	·	·
O=C(CSc1nc(-c2ccc(F)cc2)[nH]c1-c1ccc(F)cc1)Nc1ccc2c(c1)OCCO2	7.94µM*	2.1%	?	-57.4%	·
O=C(Nc1cccc(S(=O)(=O)NC2=NCCC2)c1)C1(c2cccc(Cl)c2)CC1	·	1.3%	·	·	·
CC(C)N1CCN(CCN2CC3(CCN(C(=O)CCN)CC3)OC2=O)CC1	·	17.8µM*	·	·	·
CCCCOC(=O)NC1CCc2cc(OC)c(OC)c(OC)c2-c2ccc(SC)c(=O)cc21 (stereo not given)	-80.0%	-17.9%	0.8%	0.1%	0.0377µM*
Fc1ccc(/C=N/Nc2ccc(F)cc2)cc1	·	2.24µM*	·	·	·
CCOC(=O)/C=c1\s/c(=C(\C#N)C(=O)NC)n(-c2ccccc2)c1=O	2.0%	-2.6%	2.8%	-19.7%	i
Cc1ccc(-c2cc(C(=O)NCCN3CCOCC3)c3ccccc3n2)o1	9.9%	?	3.4%	-2.5%	i
S=C1NC[C@H](Cc2ccccc2)N1CCCCC1CCCCC1	?	35.5µM*	-11.9%	-46.1%	?
N#C/C(=C\c1ccco1)C(=O)NC1CCCC1	·	39.8µM*	·	·	·
CC(C)c1nc2cc(NC(=O)c3ccc[nH]c3=O)ccc2o1	·	-2.1%	·	·	·
CC(C)(C)c1ccc(C(=O)Nc2ccc(C(O)[C@H]3COCC(=O)N3Cc3ccccn3)cc2)cc1 (stereo not given in full)	·	5.1%	·	·	·
COc1ccccc1-c1cnc(C(O)c2cc(Cl)cc(Cl)c2)[nH]1 (stereo not given)	11.2µM*	-6.3%	-7.4%	-20.8%	i
N#Cc1nc(/C=C/c2cccs2)oc1NCCCn1ccnc1	·	-2.9%	·	·	·
CCn1c2ccccc2c2cc(/C=C(/C#N)C(N)=S)ccc21	3.98µM*	?	3.55µM*	-57.2%	?
O=c1[nH]c(Sc2ccc([N+](=O)[O-])cc2[N+](=O)[O-])nc2ccccc12	14.1µM*	?	·	11.2µM*	?
CC(C)CC1C(=O)N(Cc2cn(CCC3OCCCO3)nn2)CCS(=O)(=O)N1Cc1ccc(-c2ccc(F)cc2)cc1 (stereo not given)	?	1.2%	0.0%	-21.4%	?
C[C@H](CO)N1C[C@H](C)[C@@H](CN(C)C(=O)Nc2ccc(C(F)(F)F)cc2)Oc2c(NC(=O)C3CCCCC3)cccc2C1=O	?	7.2%	-21.2%	-23.8%	?
CCOc1cccc(C2C=C(c3ccc4c(c3)OCO4)NC(c3ccc(F)cc3)N2)c1O (stereo not given)	?	·	·	-41.1%	·
Cn1cc(Br)c(C(=O)Nc2sc3c(c2C#N)CCC3)n1	-12.1%	38.1%	15.4%	-2.1%	i
Cc1cn2nc(C(=O)Nc3ccc4c(c3)OCCO4)cc2c(N(C)Cc2ccccc2)n1	·	44.2%	·	·	·
SMILES	TGFb SMAD3 inh	12-LOX inh	ATXN2 expr inh	HepG2 viability	S2 tox
NS(=O)(=O)c1ccc(N=Nc2c(O)ccc3ccccc23)cc1	?	-13.6%	-5.6%	-74.2%	?
COc1ccc(OC)c(/C=N\NC(=O)CC(=O)NCCc2ccccc2)c1	21.1%	-5.7%	-17.5%	10.4%	i
COc1ccc(CNC(=O)Cn2c(SCC(=O)Nc3ccc(OC)cc3)nc3ccccc32)cc1	?	-2.1%	?	-49.0%	?
CNC12CC3CC(CC(S)(C3)C1)C2	·	0.6%	·	·	·
CCN1CCN(S(=O)(=O)c2ccc(Cl)c(C(=O)N(CC)Cc3ccccc3)c2)CC1	-10.0%	?	-2.8%	-2.0%	i
COC(=O)/C=C1\NC(=O)C(C)S1 (stereo not given)	0.562µM*	-11.5%	-37.6%	-24.2%	?
CC(=O)Nc1cccc(Oc2ncnc3scc(-c4ccc(C)cc4)c23)c1	?	-16.1%	?	-27.3%	31.6µM*
COc1cc(/C=N/N=C(N)N)ccc1OCc1ccc(Cl)cc1	?	?	?	10µM*	i
COc1c(OC(C)=O)ccc(/C=C/c2ccc3ccccc3n2)c1[N+](=O)[O-]	?	-17.1%	-40.9%	-52.7%	22.4µM*
C=CCC[C@@H](Cc1ccc(F)cc1)C(=O)OC[C@H](C)NC(=O)[C@@H](CC=C)CC(=O)N(CCO)Cc1ccccc1	12.6µM*	-5.3%	?	-20.7%	?
O=C(CCN1C(=O)/C(=C/c2ccco2)SC1=S)Nc1ccc(O)cc1C(=O)O	8.9%	?	-27.8%	3.4%	?
COc1ccc(-c2cc3ncc(C(=O)c4cc(Cl)c(C)cc4O)cn3n2)cc1	·	4.8%	·	·	·
Nc1ccccc1C(=O)NNC1=C(C(=O)C(F)(F)F)CCC1	13.1%	5.4%	-38.4%	-33.5%	?
O=C1[C@H](Oc2ccccc2)[C@@H](c2ccncc2)N1c1ccncc1	-8.0%	0.1%	9.7%	-3.3%	i
c1ccc(Nc2nc(N3CCCCC3)nc(N3CCNCC3)n2)cc1	-2.1%	15.0%	?	11.2µM*	i
COc1ccc(Cc2nc3c4c(C)c(C)n(CC(C)C)c4ncn3n2)cc1OC	·	-15.8%	·	·	·
C=CCSc1nc2ccccc2n1C(=O)/C=C/c1ccc(OC)c(OC)c1	-6.3%	-4.1%	14.1µM*	-9.2%	10µM*
NC(=O)c1cc(-c2csc(NCCc3ccccc3)n2)ccc1O	?	31.6µM*	22.8%	-5.6%	i
O=C(Nc1ccccc1N1CCOCC1)c1ccc([N+](=O)[O-])s1	11.2µM*	48.4%	?	-90.3%	?
Cc1ccc(C)n1-c1nnc(N2CCCC(C(=O)Nc3ccc(C(C)C)cc3)C2)s1 (stereo not given)	7.94µM*	?	-10.9%	-50.2%	i
Cc1oc(-c2ccc3c(c2)OCCO3)cc1C(=O)NCC(=O)O	-9.8%	-15.0%	-37.3%	-7.6%	i
O=C(NCc1cccc(Cl)c1)c1cccc2c(-c3cccnc3)coc12	?	0.5%	28.2µM*	-44.1%	20µM*
NC(=S)c1ncc(C(F)(F)F)cc1Cl	-2.8%	33.8%	-14.9%	-0.8%	?
CC(Sc1nnc(C2CC2)n1Cc1ccccc1)C(=O)Nc1ccnn1C(C)C (stereo not given)	·	32.9%	·	·	·
Cc1cccc(C2=NN(c3ccccc3)[C@H](CO)[C@H]2c2ccc(F)cc2)c1	20µM*	?	0.0%	-93.3%	·
COc1ccc(-c2nc3c(C)cc(Br)cn3c2CC(C)(C)C)cc1OC	?	31.6µM*	3.9%	-17.4%	?
COc1ccc(CN2CCN(C/C=C/c3ccccc3)CC2)cc1OC	·	0.0%	·	·	·
CCn1c(C)nc2cc(C(=O)N/N=C/c3cccc(OC)c3O)ccc21	0.1%	?	14.1µM*	-4.9%	i
Cc1nc2c(OCc3ccc(C(F)(F)F)cc3)cccn2c1N(C)CC1CC1	11.2µM*	-23.9%	35.5µM*	10µM*	22.4µM*
CC(=O)Nc1ccc(C23CC4CC(CC(C4)C2)C3)cc1	-26.1%	-25.5%	·	-33.6%	i

Source: PubChem (National Center for Advancing Translational Sciences (NCATS))
